SF-1 inh: blocks the human nuclear receptor SF-1. Q13285. CHO-K1 Gal4-SF-1 LBD luciferase reporter. inhibition, % at 10 µM. hit rate 0.55% among 65,000. AID 525;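 active = inhibition above the mean inhibition of all tested compounds plus 3 SD, cut at about 48% in these data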
Target sequence (Q13285 whole entry, looked up, the tested form may be a part): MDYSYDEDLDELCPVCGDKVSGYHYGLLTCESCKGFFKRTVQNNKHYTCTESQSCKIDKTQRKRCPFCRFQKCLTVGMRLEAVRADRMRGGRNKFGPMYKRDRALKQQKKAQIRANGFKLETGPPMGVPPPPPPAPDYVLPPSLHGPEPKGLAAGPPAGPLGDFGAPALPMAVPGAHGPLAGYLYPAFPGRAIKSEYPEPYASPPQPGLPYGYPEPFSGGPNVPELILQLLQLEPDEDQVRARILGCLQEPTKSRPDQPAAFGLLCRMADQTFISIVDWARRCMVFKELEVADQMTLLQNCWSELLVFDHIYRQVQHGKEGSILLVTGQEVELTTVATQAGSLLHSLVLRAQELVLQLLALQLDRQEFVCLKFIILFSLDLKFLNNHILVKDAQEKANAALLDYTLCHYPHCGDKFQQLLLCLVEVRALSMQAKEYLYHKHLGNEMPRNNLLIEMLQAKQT
Of the large screens only hits and unclear results are named; the others gave an inactive call. The full list was thinned out, with hits kept by preference.

COCCOC(=O)C1=C(C)N=C2SCCC(=O)N2C1c1ccc(C(=O)OC)cc1 (configuration not stated)	none
Oc1c(CN2CCCCC2)cc(COCc2ccccc2)c2cccnc12	SF-1 inh 88.7
COc1ccc2nc(N3CCCCC3)c(C#N)cc2c1	none
CCc1c(C)nc(SC)n(CC#N)c1=O	none
CC(NC(=O)c1ccco1)C(=O)OCc1cccc(Cl)c1 (configuration not stated)	none
CC(=O)N1CCc2c(sc(NC(=O)c3ccc4c(c3)OCCO4)c2C#N)C1	none
COc1ccccc1OCc1csc(NC(=O)c2ccco2)n1	none
CCCS(=O)(=O)c1nnnn1-c1cccc(OC)c1	SF-1 inh 58.4
O=C(Nc1ccc2c(c1)OCCO2)c1ccc(Br)o1	none
O=C(NC1CC1)c1ccc(-c2nc3ccccc3s2)s1	SF-1 inh 79.3
Cc1cc(N2CCN(c3nnnn3-c3ccccc3)CC2)n2ncnc2n1	none
O=C(Nc1cccc(-c2nc3cc(Cl)ccc3o2)c1)C1CCCO1 (configuration not stated)	none
C=CCNc1ncnc2c1cnn2-c1ccc(Cl)cc1	none
O=C(c1ccc2c3c(cccc13)C(=O)N(O)C2=O)N1CCCCC1	SF-1 inh 66.5
COC(=O)CSc1nc(C)cc(Oc2ccccc2)n1	none
CCCC(=O)Nc1ccc(NC(=O)c2cccc(OC)c2)nc1	none
O=C(CN1C(=O)C2CC=C(Cl)CC2C1=O)N1CCOCC1 (configuration not stated)	none
CCc1ccc2oc(-c3cc(N)ccc3Cl)nc2c1	none
CCOC(=O)N1CCN(C(=O)CN2C(=O)CC(C)(C)S(=O)(=O)c3ccccc32)CC1	none
COc1ccc(C)cc1NC(=O)c1cc2c(CO)cnc(C)c2oc1=N	none
O=c1c2cnn(-c3ccc(F)cc3)c2ncn1Cc1ccccn1	none
COc1ccc(-n2nc(C(=O)NCC(=O)N3CCN(c4ccccn4)CC3)c3ccccc3c2=O)cc1	none
CC(=O)NC1Sc2ccccc2N=C1c1ccccc1 (configuration not stated)	none
O=C(c1cccc(COc2ccc(Cl)cc2Cl)c1)N1CCN(c2ccccn2)CC1	none
CN(C)S(=O)(=O)c1cccc(C(=O)C2=C3SC=C(c4ccccc4)N3CC2)c1	none
Cc1c(C(=O)OCCOC(C)C)[nH]c2c1C(=O)CC(C)(C)C2	none
CCOc1ccc(-c2nnc(N)o2)cc1	none
O=C(Nc1cccc(C(F)(F)F)c1)C1CCN(S(=O)(=O)c2cnc[nH]2)CC1	none
CCOC(=O)COc1nc(Nc2ccccc2C)nc(N(C)C)n1	none
CCOC(=O)Cn1c(-c2ccccn2)nc2ccccc21	none
Cc1ccc(OCCSc2nnc(-c3ccncc3)n2C)cc1	none
O=C(NCC(c1cccnc1)N1CCN(c2ccc(F)cc2)CC1)c1ccc2c(c1)OCO2 (configuration not stated)	none
Cc1ccc(-c2noc(CCCC(=O)N3CCOCC3)n2)cc1	none
O=C(CCC(=O)c1ccc[nH]1)c1ccc(Cl)cc1	none
CCOC(=O)c1oc2ccc(S(=O)(=O)Nc3ccc4c(c3)n(C)c(=O)n4C)cc2c1C	SF-1 inh 57.2
CCOc1ccccc1NC(=O)c1cccc(NC(=O)c2ccco2)c1	none
Cc1ccccc1Cn1c2ccccc2c2cn[nH]c(=O)c21	none
Cc1cc(/C=c2/sc3nc4ccccc4n3c2=O)c(C)n1-c1ccccn1	SF-1 inh 85.1
O=C(Nc1ccc2oc(-c3ccccc3)nc2c1)c1cccnc1	none
O=C(CN1CCN(c2ccccn2)CC1)Nc1cccc(C(F)(F)F)c1	none
O=C(c1n[nH]c(=O)c2ccccc12)N1CCN(c2ccccc2Cl)CC1	none
O=C(Nc1ccccc1)c1cccc(-c2nnc(-c3ccccc3)o2)c1	SF-1 inh 62.7
COCc1cc(CN2CCCC2)c(O)c2ncccc12	SF-1 inh 49.8
COC1Cc2ccccc2N(C(=O)N2CCN(CCO)CC2)c2ccccc21 (configuration not stated)	none
CCOC(=O)c1c(C)[nH]c(C(=O)Nc2ccc3c(c2)OCO3)c1C	none
Cc1cccc(N(C)C(=S)Oc2ccc3ccccc3c2)c1	none
Cc1cccc(-n2ncc3c(NCCCO)ncnc32)c1	none
O=C(Cc1ccccc1)N(c1ccc(F)cc1)C1C=CS(=O)(=O)C1 (configuration not stated)	none
COc1ccc(-n2ncc3c(N4CCCCC4)ncnc32)cc1	SF-1 inh 83.9
C=CS(=O)(=O)c1ccc(Oc2ccc(S(=O)(=O)C=C)cc2)cc1	SF-1 inh 96.6
CCc1ccc2oc(-c3cc(N)ccc3O)nc2c1	SF-1 inh 56.0
O=S(=O)(Nc1cccc2ncccc12)c1cccs1	SF-1 inh 95.7
CCCCc1c(O)nc(SCC(=O)c2ccccc2)[nH]c1=O	none
O=C1NC(NS(=O)(=O)c2ccccc2)(C(F)(F)F)C(=O)N1Cc1cccnc1 (configuration not stated)	none
COc1cccc(-c2nnc(SCC(=O)OC(C)C)n2N)c1	none
CCCC(c1nnnn1CCOC)N1CCN(c2cccc(OC)c2)CC1 (configuration not stated)	none
CCOC(=O)CNc1nc(OCC#N)nc(N2CCOCC2)n1	none
COc1cccc(C(=O)Nc2ccc(NC(C)=O)cn2)c1	none
COc1cc(C2C3C(=O)N(Cc4ccccc4)C(=O)C3ON2c2ccccc2)cc(OC)c1O (configuration not stated)	none
CCOC(=O)C(C(=O)OCC)C(=O)c1cc(OC)c(OC)c(OC)c1	none
CC(C)Cc1cc(C(=O)N2CCN(c3ccc(F)cc3)CC2)no1	none
COc1ccccc1N1CCN(C(=O)c2ccc(S(=O)(=O)N3CCCC3)cc2)CC1	none
Cc1ccc(-c2nnc(Nc3ccccc3)o2)cc1	SF-1 inh 67.9
FC(F)(F)C(F)(F)C(F)(F)c1nnc2ccc(N3CCOCC3)nn12	none
CCOC(=O)CSc1nc2ccccc2c(=O)n1NC(=O)c1ccccc1	none
Cc1onc(-c2ccccc2)c1C(=O)Nc1cccc(C#N)c1	none
CCOc1ccc(-c2noc(CCC(=O)O)n2)cc1	SF-1 inh 53.2
O=C(NC(NCc1ccccn1)(C(F)(F)F)C(F)(F)F)c1ccco1	none
Cc1cc2c(cc1C)NC1(C(=O)Nc3ccccc31)C1=C(CC(C)(C)CC1=O)N2 (configuration not stated)	none
CCOC(=O)C1CCN(S(=O)(=O)c2ccc(-c3nc4ccccc4s3)s2)CC1	none
CCC(OC(=O)CCc1nc2ccccc2[nH]c1=O)C(=O)c1ccccc1 (configuration not stated)	none
O=C(Nc1ccc(SC(F)F)cc1)c1ccc2nccnc2c1	none
COC(=O)c1ccc(S(=O)(=O)NCCSc2nnc3c4ccccc4n(C)c3n2)cc1	none
COc1cc2nc(=S)n3[nH]c(CCn4nc(C)cc4C)nc3c2cc1OC	SF-1 inh 60.6
Cc1c(C(=O)O)oc2ccc(S(=O)(=O)NCc3ccc4c(c3)OCO4)cc12	none
Cc1ccc2c(c1)C(N1CCCC1=O)CC(c1ccco1)N2 (configuration not stated)	none
O=c1[nH]cnc2c1N1CCC2CC1	none
Cc1ccccc1C(=O)Nc1ccc(Br)cn1	none
CCN1CCc2c(sc3c2c(NCc2ccco2)nc2nnnn23)C1	none
CCn1c2ccccc2c2cc(Nc3cc(C)nc4ncnn34)ccc21	SF-1 inh 70.3
CC(=O)OC1CC2(C)C(=O)CCC2C2CCc3cc(O)ccc3C12 (configuration not stated)	none
Cc1ccccc1-c1nnc(-c2ccc(Br)cc2)o1	none
COc1cccc(CN(Cc2cccnc2)S(=O)(=O)c2ccc(-n3cnnn3)c(C)c2)c1	none
NC(Cc1cccc2nsnc12)C(=O)O (configuration not stated)	none
CCn1c2ccccc2c2cc(NC(=O)CSc3nnnn3-c3ccccc3)ccc21	SF-1 inh 70.3
O=C(/C=C\Nc1ccc2c(c1)OCO2)c1ccccn1	SF-1 inh 83.1
COc1cc(NC(=O)N[C@H](C(=O)O)C(C)C)cc(OC)c1	none
Cc1cccc(-n2ncc3c(N4CC(C)CC(C)C4)ncnc32)c1 (configuration not stated)	none
O=C(N(c1ccccc1)c1ccccc1)n1ccnc1	none
